Reference: PubChem BioAssay (NCATS)
Results filed as inconclusive are left out. The source made the active and inactive calls. The call rests on the fitted dose curve; in most records, active means well fitted curve in the direction sought with a large enough effect; inconclusive means small, poorly fitted or top-dose-only effect, or another doubt; inactive means no such curve, though single readings can be large; an effect the other way counts as inactive or inconclusive.

Key:
[1] = target: Cellular tumor antigen p53 (Homo sapiens) (UniProt P04637); experiment: Primary qHTS for small molecule compounds that upregulate eGFP-tagged delta133p53alpha (in N-terminal) cells. (AID 2060322); details: NCI-H358 eGFP-delta133p53alpha fluorescence, 24 h; activation: stronger effect = higher value;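 further: cells pre-induced with doxycycline then dosed without doxycycline; series mostly up to about 56 µM; 0% = DMSO vehicle and 100% = reference activator; nearly all actives have a fitted effect of over 75% in size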
Chain of Cellular tumor antigen p53 (Homo sapiens) (P04637 whole entry, looked up): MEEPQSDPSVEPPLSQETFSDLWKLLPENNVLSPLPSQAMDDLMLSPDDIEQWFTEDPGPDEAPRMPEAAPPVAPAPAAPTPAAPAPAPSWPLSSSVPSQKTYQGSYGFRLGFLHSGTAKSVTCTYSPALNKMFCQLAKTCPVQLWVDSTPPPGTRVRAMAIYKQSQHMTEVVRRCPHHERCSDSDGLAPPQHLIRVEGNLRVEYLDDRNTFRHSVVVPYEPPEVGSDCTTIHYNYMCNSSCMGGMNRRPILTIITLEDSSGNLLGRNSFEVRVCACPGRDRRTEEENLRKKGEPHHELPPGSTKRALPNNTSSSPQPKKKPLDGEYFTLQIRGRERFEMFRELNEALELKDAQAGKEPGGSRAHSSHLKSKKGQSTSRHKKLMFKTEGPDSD
Outline: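 NCI-H358 cells pre-induced 24 h with 10 ng/ml doxycycline for eGFP-delta133p53alpha, plated dox-free and exposed 24 h at 37C to titrated compounds. Fixed, Hoechst-stained; gated GFP peak intensity by laser scanning cytometry, normalized to DMSO (0%) and 57.5 uM 5-azacytidine (100%).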

[2] = target: Aldehyde dehydrogenase, mitochondrial (Homo sapiens) (UniProt P05091); experiment: qHTS for Inhibitors of the Aldehyde Dehydrogenase Family (ALDH2) Primary screen (AID 2061308);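 further: plate controls were vehicle for no effect and reference inhibitor for full effect; nearly all actives have a fitted effect of over 55% in size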
[3] = target: Retinaldehyde dehydrogenase 3 (Homo sapiens) (UniProt P47895); experiment: qHTS for Inhibitors of the Aldehyde Dehydrogenase Family (ALDH1A3) Primary screen (AID 2061315);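 further: plate controls were DMSO vehicle for no effect and reference inhibitor for full effect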

CC1OC(OCC2OC(OC3CCC4(C)C(CCC5(C)C4CC=C4C6CC(C)(C)CCC6(C(=O)OC6OC(CO)C(O)C(O)C6O)CCC45C)C3(C)CO)C(O)C(O)C2O)C(O)C(O)C1O (centres undefined)
inactive: activation [1] -9.92% | Potency [2] | Potency [3]

CC12CCC3C(C)(C)C(O)CCC3(C)C1Cc1c(oc(C(=O)O)cc1=O)O2 (centres undefined)
inactive: activation [1] -9.92% | Potency [2] | Potency [3]

CC(CCC1(O)OC2CC3C4CC=C5CC(O[C@@H]6O[C@H](CO)[C@@H](O[C@@H]7O[C@H](CO)[C@@H](O)[C@H](O)[C@H]7O)[C@H](O)[C@H]6O[C@@H]6O[C@@H](C)[C@H](O)[C@@H](O)[C@H]6O)CCC5(C)C4CCC3(C)C2C1C)CO[C@@H]1O[C@H](CO)[C@@H](O)[C@H](O)[C@H]1O (some centres undefined)
inactive: activation [1] 12.5% | Potency [2] | Potency [3]

C[C@@H]1C(=O)O[C@H]2CC34[C@H]5C[C@@H](C(C)(C)C)C36[C@@H](OC(=O)[C@@H]6O)O[C@@]4(C(=O)O5)[C@]21O (some centres undefined)
inactive: activation [1] 19.1% | Potency [2] | Potency [3]

CC(C)NC[C@H](O)COc1ccc(CCOCC2CC2)cc1
inactive: activation [1] 1.67% | Potency [2] | Potency [3]

COC1CC/C=C(\C)C(=O)Nc2cc(O)cc(c2)CC(C)CC(OC)C(O)C(C)/C=C(\C)C1OC(N)=O (centres undefined)
inactive: activation [1] 6.87% | Potency [2] | Potency [3]

O=C(c1ccccc1)c1c(O)cc(O)cc1O[C@@H]1O[C@H](CO)[C@@H](O)[C@H](O)[C@H]1O
inactive: activation [1] -13% | Potency [2] | Potency [3]

CC(=O)O[C@@H]1[C@@H](O)[C@H](C)O[C@@H](O[C@H]2[C@@H]3C=CO[C@@H](O[C@@H]4O[C@H](CO)[C@@H](O)[C@H](O)[C@H]4OC(C)=O)[C@@H]3[C@@]3(CO)O[C@@H]23)[C@@H]1OC(=O)/C=C/c1ccc(O)cc1
inactive: activation [1] -17.6% | Potency [2] | Potency [3]
